# Measured values: ChEMBL document CHEMBL4888484, “Replenishing the malaria drug discovery pipeline: Screening and hit evaluation of the MMV Hit Generation Library 1 (HGL1) against asexual blood stage Plasmodium falciparum ,using a nano luciferase reporter read-out” (2022)
# Among all 150,000 compounds or so, about 540 (0.36%) showed an effect of 50% or more. Shown is part of a subset that was picked to be rich in strong results.
# Tested on: Plasmodium falciparum
# Assay: Primary screen in NF54 nanoGlo assay, in single point, at 2uM, 72h; a lower Z score goes with more inhibition
# Type: functional, Erythrocyte
# Conditions: timepoint 72 hour
SMILES,% Inhibition [%],Z score
CN(C)C1(CNc2ncc(F)cn2)CCCC1,-3,0.48
CCOc1cc(Cl)ccc1C(=O)NC1CCN(C[C@H]2CCOC2)CC1,38,-0.42
CCN(CC)c1ccc(CNC(=O)[C@H](C)c2c(C)noc2C)cc1F,-12,1.74
Cn1ccnc1[C@@H]1CCCN1Cc1nccn1Cc1ccccc1,50,-4.75
O=C(c1cccc(C(=O)N2CCN(C(c3ccccc3)c3ccccc3)CC2)c1)N1CCN(C(c2ccccc2)c2ccccc2)CC1,54,-11.5
COc1cc(C(=O)Nc2nc(C)nn2C)ccc1Cl,-9,1.22
COc1cc2cc(NC(C)=N)nc(C)c2cc1OC,15,-1.95
C=CCn1ncc(-c2cn([C@@H](CC)c3cc(C)ccn3)nn2)c1C,10,-1.39
Cn1cncc1CC(=O)Nc1ccnc(NC(=O)OC(C)(C)C)c1,94,-14.52
Cn1ccnc1CN1C[C@@H](F)C[C@H]1CNc1ncnc2c1CCCCC2,-4,0.8
COc1cc(Cl)c(C)cc1NC(=O)c1cc(=O)n(-c2ccc(C)cc2)[nH]1,53,-6.9
COc1ccc(CNCCC2C(C)CN(C)C(C)C2Cc2ccccc2)cc1 (centres undefined),55,-7.17
COc1cccc(OC2CN(C[C@H]3COc4ccccc4O3)C2)c1,3,-0.59
Cc1ncsc1CN(C)[C@@H](C(=O)O)c1ccsc1,3,-0.57
CC(NCC1COC(C)(C)O1)c1cc(Cl)c(N)c(Cl)c1 (centres undefined),2,-0.28
COc1nccnc1NCC1(N(C)C)CCCCC1,2,-0.41
Cc1ccc(CNC[C@H](O)c2cccnc2)c(Br)c1,7,-0.68
Nc1c(Br)cc2oc(-c3ccc4ccccc4c3)nc2c1Br,36,-1.3
Cc1ccc(Cl)cc1N1CCN(C(=O)N2CCC(C)CC2)CC1,0,-0.01
Cc1nnc(OC2Cc3ccccc3C2)s1,-7,1.07
Cc1cc(S(=O)(=O)N(C)CCC(=O)O)sc1C,-30,2.75

SMILES,% Inhibition [%],Z score
Cc1nn(-c2ccc(Cl)cc2)cc1-c1noc(C(=O)NC2CCC(C)CC2)n1 (centres undefined),-10,1.19
CCOC(=O)c1ccc(NC(=O)CC2CCC2)cn1,3,-0.29
O=C(Cn1cc(-c2ccccc2)ncc1=O)NC[C@@H]1CCCN2CCCC[C@H]12,-8,0.97
NC(=O)CN1CCC(Nc2nc3ccccc3n2CCO)CC1,-7,1.08
O=C(O)[C@H]1CCCN(c2nc(-c3ccsc3)nc3ccccc23)C1,-12,2.15
O=C(Nc1ccc2c(c1)OCCCO2)c1ccco1,29,-3.9
O=C(NC1CCC(N2C(=O)CCC2=O)CC1)C1CC1C1CCCCC1 (centres undefined),-7,0.72
CC[C@@]1(C)CCCN(C(=O)Cc2c(C)noc2Cl)C1,85,-13.67
CCn1ccc(C(=O)N2CCc3cc4ccc3[C@@H]2c2cccc(c2)OCCCNC(=O)c2cc(ccc2O)O4)cc1=O,7,-1.26
Cc1nnc(CN(C)Cc2ccc3ccccc3n2)o1,-21,2.06
CC1(C)CCC(Nc2ccc(C(N)=O)nn2)CC1,77,-11.08
COc1cc(C(=O)NCC2(C)CCCCCC2)on1,-5,0.52
COc1cc(C2N[C@H](C(=O)O)Cc3c2[nH]c2ccccc32)ccc1OCc1ccccc1 (some centres undefined),-3,0.42
CC(NCc1ccc(Br)c2cccnc12)C1CCOC1 (centres undefined),-5,0.52
COC1CCCC(CC(=O)NC2CC(=O)N(C)C2)C1 (centres undefined),2,-0.4
COC(=O)c1cn(CCc2cn3ccccc3n2)cc2c(O)nnc1-2,-7,0.84
CCOC(=O)c1cnc(N2CCN(Cc3cccnc3)CC2)s1,-2,0.17
CCC(C(=O)Nc1ccc2c(c1)CN(CCc1ccccc1)C(=O)C(C)O2)c1ccccc1 (centres undefined),-7,0.66
Cc1ccc(N(C)C(C)C)c(C(=O)NC[C@H]2CCC3(CCOCC3)O2)c1,-1,0.19
Cc1ccc(S(=O)(=O)N2CCN(C(=O)NCc3nccn3C)CC2)cc1,-12,2.31
CCn1ncc(C(CC(=O)c2ccccc2)CC(=O)c2ccccc2)c1C,-8,1.07
